What follows are molecules tested on Plasmodium falciparum (assay: GSK_TCMDC: Inhibition of Plasmodium falciparum 3D7 in whole red blood cells, using parasite LDH activity as an index of growth. Test compounds present at 2uM).
Type: functional

SMILES | Inhibition
O=C(Nc1ccc2ccccc2c1)N(CCCn1ccnc1)Cc1csc(-c2ccc(CNCc3ccccc3)cc2)n1.O=C(O)C(F)(F)F | 99%
CCCCNCc1ccc(-c2nc(CN(CCCn3ccnc3)C(=O)Nc3ccc(CC)cc3)cs2)cc1.O=C(O)C(F)(F)F | 100%
CCNc1cc(C)nc(Nc2ccc(NC(=O)c3ccco3)cc2)n1 | 95%
CCN(CC)CCN(CCCc1ccc(-c2ccc(C(F)(F)F)cc2)cc1)C(=O)Cn1c(CCc2cccc(F)c2F)nc(=O)c2ccccc21.O=C(O)C(O)C(O)C(=O)O | 100%
COc1ccc(OC)c(C=NNc2nc3ccccc3[nH]2)c1 | 99%
COc1ccc(CC2(c3ccc(F)cc3)N=C(N)N(CCCc3cccnc3)C2=O)cc1.O=C(O)C(F)(F)F (stereo not drawn) | 98%
Br.Cc1cc(F)ccc1Nc1nc(N(C)c2ccccc2)c2cccc(O)c2n1 | 92%
O=C(Nc1cccc(-c2ccc(-c3nc4ccccc4[nH]3)s2)c1)c1ccncc1 | 92%
CCOC(=O)c1ccc(NC(=O)Nc2ccc(-c3cccc(-c4nc5ccccc5[nH]4)c3)cc2)cc1 | 100%
Cl.O=C(OCC1CCN(Cc2ccccc2)C1)c1ccc(Cl)cc1 (stereo not drawn) | 100%
CN1CCN(CCCN(Cc2cccc(-c3ccc(CNCc4ccc5c(c4)OCO5)cc3)c2)C(=O)Nc2ccccc2)CC1.O=C(O)C(F)(F)F | 98%
COc1cc2c(cc1C(F)(F)F)N(C(=O)Nc1cc(F)cc(-c3cccnn3)c1)CC2 | 90%
O=C(Cc1cccs1)NCC(c1ccccc1Cl)c1c[nH]c2ccccc12 (stereo not drawn) | 91%
O=C(N[C@H]1CCN(Cc2ccc(OCCN3CCNCC3)c(Cl)c2)C1)c1ccc(Cl)c(Cl)c1.O=C(O)C(F)(F)F | 100%
CN1CCC(NCc2cccc(-c3nn(C)c4nc(NC5CCCC5)ncc34)c2)CC1 | 98%
CCCN(CC1CC1)c1ncc(-c2cccc(CNCCC3CCCN3C)c2)cn1 (stereo not drawn) | 98%
CCC[C@@H](/C=N/N(C)C(=O)OC(C)(C)C)NC(=O)[C@H](CC(C)C)NC(=O)c1cc2cccc(OC)c2o1 | 88%

SMILES | Inhibition
CCN(CC)CCN(Cc1ccc(-c2ccc(C(F)(F)F)cc2)cc1)C(=O)Cn1c(CCc2c(F)cc(F)cc2F)nc(=O)c2ccccc21.O=C(O)C(O)C(O)C(=O)O | 89%
Cc1sc(N2CCCCC2)nc1C(=O)Nc1ccc(F)cc1C(F)(F)F.O=C(O)C(F)(F)F | 86%
CC(=O)Nc1cccc(Nc2nccc(Nc3ccc(Oc4ccccc4)cc3)n2)c1.Cl | 100%
Cc1cnc(CN(Cc2ccc(-c3ccc(CNCCc4ccc(S(C)(=O)=O)cc4)cn3)cc2)C(=O)c2ccc([N+](=O)[O-])c(C)c2)cn1.O=C(O)C(F)(F)F | 93%
O=C(Nc1ccc(Cn2ncc(N3CCCNCC3)c(Cl)c2=O)cc1)Nc1cc(F)cc(C(F)(F)F)c1.O=C(O)C(F)(F)F | 100%
COc1cc(C(=O)N2CCOC(CCN3CCC4c5ccccc5CC43)(c3ccc(Cl)c(Cl)c3)C2)cc(OC)c1OC (stereo not drawn) | 88%
O=C(Nc1cccc(-c2ccc(-c3nc4cc(C(F)(F)F)ccc4[nH]3)cc2)c1)c1c[nH]cn1 | 91%
CC(C)COc1ccc(Cl)cc1Cc1ccc(-c2nc3cc(F)c(F)cc3[nH]2)o1 | 95%
Cc1ccc2c(-c3ccc([N+](=O)[O-])o3)cc(C)nc2c1 | 95%
CCN(CC)CCN(Cc1ccc(-c2ccc(C(F)(F)F)cc2)cc1)C(=O)Cn1c(CCc2ccc(F)c(C#N)c2)nc(=O)c2ccccc21.O=C(O)C(O)C(O)C(=O)O | 98%
Cl.N=c1n(CCN2CCCCC2)c2ccccc2n1CC(O)c1cccc(Br)c1 (stereo not drawn) | 86%
CCOc1ccccc1CCNC(C)Cc1ccc(C(=O)Nc2ccc(CC(C)NCCc3cccc(Cl)c3)cc2)cc1 (stereo not drawn) | 97%
Cl.O=C(Nc1ccc(C(=O)OCC2CCCN3CCCCC23)cc1)c1ccc(Cl)c(Cl)c1 (stereo not drawn) | 99%
O=C(O[C@@H]1CN[C@H](C#Cc2cc3ncnc(Nc4ccc5c(cnn5Cc5cccc(F)c5)c4)c3s2)C1)N1CCCC1 | 86%
CN(C)Cc1cccc(-c2ccc(NC(=O)c3ccc4c(=O)n(CC5CCCO5)cnc4c3)cc2)c1 (stereo not drawn) | 97%
COc1ccccc1-c1csc(C(=O)NC2CCCCN(Cc3ccc(C(C)(C)C)cc3)C2)c1.O=C(O)C(F)(F)F (stereo not drawn) | 99%

Source: ChEMBL document CHEMBL1157539, “Thousands of chemical starting points for antimalarial lead identification” (Nature, 2010)
